Experimental data as given in PubChem BioAssay (NCI).
About 79,000 compounds went through this panel and 15% of them were active in at least one assay; those are over-represented in the sample as a whole. Unmarked numbers belong to inactive results. Calls of active or inactive are those of the source. No stated cut-off is given here; in the data, active means growth inhibition above about 70%; inactive means the rest.

Experiments:
[1] = NCI Yeast Anticancer Drug Screen. Data for the rad50 strain (AID 155);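 further: 0% = growth of vehicle-only cultures of the same strain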; conditions: S. cerevisiae rad50 strain growth inhibition; at 50.0 µM; hits give high values
How it was run: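 Vehicle-treated cultures provide the reference for the growth inhibition reported for compound-exposed, repair-deficient yeast.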

[2] = NCI Yeast Anticancer Drug Screen. Data for the mec2-1 strain (AID 157); conditions: S. cerevisiae mec2-1 strain, at 50.0 µM, hits give high values
How it was run: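 Vehicle-treated cultures served as reference for growth inhibition of compound-exposed mec2-1 yeast.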

[3] = NCI Yeast Anticancer Drug Screen. Data for the sgs1 mgt1 strain (AID 161);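 further: 0% = growth of cultures given vehicle only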; conditions: S. cerevisiae sgs1 mgt1 strain, at 50.0 µM, hits give high values
How it was run: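 Inhibition of yeast growth, normalised to vehicle-treated controls, is reported for a strain bearing genetic alterations in DNA damage repair.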

[4] = NCI Yeast Anticancer Drug Screen. Data for the cln2 rad14 strain (AID 165);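 further: 0% = growth equal to vehicle treated cultures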; conditions: S. cerevisiae cln2 rad14 strain, at 50.0 µM, hits give high values
How it was run: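 Each compound was tested on cln2 rad14 yeast. Inhibition of growth was calculated against vehicle-exposed controls.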

[5] = NCI Yeast Anticancer Drug Screen. Data for the bub3 strain (AID 167); conditions: S. cerevisiae bub3 mutant strain, at 50.0 µM, hits give high values
How it was run: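 Mutant yeast screening strain plus compound; vehicle-treated cultures serve as the 0% inhibition reference.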

[6] = NCI Yeast Anticancer Drug Screen. Data for the mlh1 rad18 strain (AID 175); conditions: S. cerevisiae mlh1 rad18 strain growth inhibition; at 50.0 µM; hits give high values
How it was run: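 Vehicle-treated cultures served as the reference for growth inhibition in a yeast strain carrying DNA damage repair alterations exposed to each compound.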

Row | Compound | growth inhibition [1] | growth inhibition [2] | growth inhibition [3] | growth inhibition [4] | growth inhibition [5] | growth inhibition [6]
1 | CCOC(=O)N/N=C(/OCC)c1ccccc1 | 9.75% | 2.7% | -7.2% | 5.8% | 13.8% | 5.8%
2 | O=C(CC1CCCCC1)OCC1CCCO1 (stereo unspecified) | -7.1% | -25.6% | -18.4% | -4.15% | -6.95% | 4.55%
3 | CCN(CC)CCC(=O)Nc1cc(OC)cc2cccnc12 | 10.7% | 10.5% | 6.25% | -21.1% | -19.4% | -8.1%
4 | CNC(=O)NC(c1ccc2c(c1)OCO2)c1cc2c(cc1O)OCO2 (stereo unspecified) | 10.8% | -2.7% | 13.9% | 14.2% | 19.2% | 24.6%
5 | Cc1cc(Cl)ccc1Nc1nc2c(s1)C(=O)c1ccccc1C2=O | 90.8% (active) | 84.9% (active) | 85.6% (active) | 86.5% (active) | 87.6% (active) | 91.4% (active)
6 | CC(Cl)CNC(=O)Nc1cccc2c1CCCC2 (stereo unspecified) | 3.45% | 10.2% | -1.9% | -48.6% | -22.2% | -1.4%
7 | O=C1c2cc([N+](=O)[O-])ccc2-c2c(F)cc(F)cc21 | -58.5% | -8.05% | 9.35% | -50.4% | -2.1% | -10.7%
8 | COc1ccc(/C(=N/NC(=O)NN)C(c2ccc(OC)cc2)C2(O)CNc3c(Cl)cc(Cl)cc32)cc1 (stereo unspecified) | 1.75% | 14.4% | -9.15% | -16.4% | 16.4% | 12.7%
9 | COC(=O)c1ccc(NC(=O)c2cc(OC)c(OC)c(OC)c2)cc1 | -24.3% | -24.1% | -19.4% | -5.05% | -9% | -24%
10 | CN(C)C(=S)SCC(=O)c1ccccc1 | -23.1% | -27.6% | -16.6% | -20.2% | -9.7% | -10.6%
11 | O=C(CN1C(=O)c2ccccc2C1=O)NC(Cc1ccccc1)C(=O)O (stereo unspecified) | 7.85% | -6.9% | -16.9% | -12.5% | 10.1% | -9.65%
12 | O.[Cl][Pt].[NH-]CC[S-] | -9.5% | 4% | 12.3% | -9.6% | 1.3% | -2%
13 | CC(=O)NC(CCCN)C(=O)NCc1ccccc1 (stereo unspecified) | 3.45% | -19.2% | -20.3% | 17.5% | -3.45% | -22.6%
14 | COC(=O)c1cccc(Cl)n1 | 4.7% | -16.8% | -6.95% | 1.05% | 10.4% | 7.85%
15 | CN1CCN(C(=S)N(C(=O)c2ccc(Cl)cc2)C2CCCCC2)CC1 | -67% | -53.4% | -54.8% | -26.4% | -66.9% | -65.7%
16 | CCc1cc2c(c3c1CCCC3=O)CC1(C2)Cc2cc(CC)c3c(c2C1)C(=O)CCC3 | 6.05% | -9.9% | -3.6% | 5.4% | 10.7% | 4.5%
17 | CCOc1ccc(NC(=O)C(=O)CC(=O)C2=C(C)Nc3ccccc3S2)cc1 | 27.6% | 14.8% | 12.5% | -2.25% | -1% | 28.5%
18 | CN(C)Cc1ccnc(Cl)n1 | -16.2% | 20.1% | -16.8% | -34.5% | -13.3% | -8.1%
19 | Cn1c2ccccc2c(=O)c2cc(NC(=O)/C=C/C(=O)Nc3ccc4c(c3)c(=O)c3ccccc3n4C)ccc21 | -3.25% | 0.75% | -2.7% | -14.6% | -3.8% | 5.9%
20 | CC(=NCc1ccccc1)c1c(C)cc(=O)n(-c2ccccc2)c1O | -12.8% | -6.45% | -6.15% | -70.5% | -24.8% | -12%
21 | N=c1c2ccccc2nc2oc3ccc(Cl)cc3n12 | -15.4% | -32.5% | -6.25% | -0.45% | 15.6% | -8.55%

Row | Compound | growth inhibition [1] | growth inhibition [2] | growth inhibition [3] | growth inhibition [4] | growth inhibition [5] | growth inhibition [6]
22 | O=[N+]([O-])C[C@@]12O[C@]3(O)C4C5CC(C6C5C3C61)C42 (stereo partly specified) | 6.35% | 10.5% | 15.3% | 2.7% | 1.2% | 8.05%
23 | O=C(C[n+]1cccc2cccc(O)c21)c1ccc2ccccc2c1 | 6.6% | 7.6% | 18.8% | 26.6% | 1.15% | 2.7%
24 | CC(C)(C)n1c(=O)n(-c2ccccc2)n(C(C)(C)C)c1=O | 45.5% | -11.8% | -28.2% | 3% | -27.7% | -11%
25 | CCc1ccccc1NC(=S)NC1CCCCC1 | -2.7% | -8.85% | 0.05% | -18.5% | 32.2% | -5.6%
26 | Brc1cccc(-c2nnc(-c3cccc4ccccc34)o2)c1 | 1% | -11.2% | 0.5% | -39.2% | 6.7% | -8.55%
27 | O=N[O-].O=N[O-].[Co].[NH-]CC[N-]CC[N-]CC[NH-] | 10.4% | 7.2% | 1.9% | 3.65% | 19.6% | 11%
28 | O=C(O)C(O)c1ccc(Cl)cc1Cl (stereo unspecified) | 1.3% | -5.85% | 10.9% | 7.25% | -19.3% | 1.35%
29 | Cc1ccc2ccccc2[n+]1CC(=O)c1ccc2c(c1)OCO2 | -3% | -23.2% | -0.6% | 3.85% | -10.7% | 10.7%
30 | CCCCCCCCCCCCS(=O)(=O)O (tested in a mixture with another compound) | -5.1% | -6% | -9.05% | -12.4% | -22.5% | -12.8%
31 | CCOc1ccc(C(C)c2cc3c(cc2OCCO)OCO3)cc1 (stereo unspecified) | 28.6% | 29.2% | 69% | 59.9% | -29.6% | 68.5%
32 | O=C(O)/C=C\C(=O)Nc1ccc2c(c1)-c1ccccc1C2 | -6.95% | -16.4% | -14.6% | -22.4% | -28.1% | 2.15%
33 | CCOC(=O)c1ccc(N(CC(=O)O)S(=O)(=O)c2ccc(C)cc2)s1 | 17.5% | -1% | 2.5% | 16.6% | 0.85% | -8.8%
34 | CSc1nc(N)c(NS(=O)(=O)c2ccccc2)c(=O)[nH]1 | -10.6% | -18.1% | -17.6% | -2.9% | 6.95% | 6.05%
35 | O=C(NCCN1CCCCC1)C(O)(C1CCCCC1)C1CCCCC1 | -6.85% | 7.65% | 12.2% | 19.2% | 9.75% | 3.9%
36 | C=CCN1C2Cc3cc(OC)c(OC)cc3C1Cc1cc(OC)c(OC)cc12 | 0.15% | -19.2% | -23.6% | -6.45% | -16.2% | -10.3%
37 | Cc1ccc(Cl)cc1NC(=O)C(C)Oc1ccccc1 (stereo unspecified) | 4.45% | -1.85% | -2% | -4.75% | 30.1% | 13.9%
38 | Cc1cc(C)c2c(=O)n(-c3ccc(Br)cc3)c(=S)n(-c3ccc(Br)cc3)c2n1 | 19.2% | 4.35% | -3.2% | 12.8% | -3.85% | 23.5%
39 | CCCC1C(C#N)(C#N)C(C#N)=C(N)C1(C)C(C)=O (stereo unspecified) | 3.4% | 6.8% | -18.7% | 0.4% | -23.8% | -34.9%
40 | Cc1ccc(Nc2nc3ccccc3nc2NS(=O)(=O)c2ccc(N)cc2)cc1 | 20.2% | 11.8% | 13.3% | 5.85% | 7.45% | -4.2%
41 | COc1ccc(N=Cc2ccc(C=Nc3ccc(OC)cc3)cc2)cc1 | 23.2% | 2.25% | 21.3% | -0.95% | 20.1% | 19.9%
